SW480 rerep – induces DNA re-replication in SW480 colon adenocarcinoma cells | SW480 DNA re-replication, Hoechst DNA content imaging, 48 h | Potency, µM (doses to about 46.1 µM), for inactives: at the highest dose re-replication activation, usual class: activators | actives 1.8% (n = 340,000); also: potency is read from the fitted curve at half-maximal effect; % of control where 0% means no effect; nearly all actives have a fitted effect of over 55% in size
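DNA re-replication was detected as more nuclei of elevated Hoechst intensity after 48 hr exposure to compound (23 nL pinned per well of 250 cells).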
TDP1 cell noCPT – qHTS for Inhibitors of human tyrosyl-DNA phosphodiesterase 1 (TDP1): qHTS in cells in absence of CPT. Potency, µM (series often up to 46.2 µM), inactives show top-dose activity change, negative = growth inhibition, hits mostly inhibitors. actives 15% (n = 420,000). DT40 Tdp1-/- hTDP1 cells, no CPT, ATP luminescence, 48 h; also: potency is read from the fitted curve at half-maximal effect; % is scaled to controls: 0 for no effect and ±100 for the full control effect; nearly all actives have a fitted effect of over 55% in size
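Readout: luminescence from CellTiter-Glo after 30 min in the dark at RT. Cells: DT40 Tdp1-/- with stable hTDP1, 400/well. Exposure: compounds alone, ≥48 hr, 37 °C.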
TDP1 cell CPT – DT40-hTDP1 cell growth loss with CPT; chicken DT40 Tdp1-/-;hTDP1 cells + 20 nM CPT, ATP luminescence, 48 h; AID 686979; actives 12% (n = 420,000); Potency, µM (titrated, usually from 46.2 µM), without a hit: at the top dose activity change, negative = growth inhibition, hits mostly inhibitors; also: potency is read from the fitted curve at half-maximal effect; % is scaled to controls: 0 for no effect and ±100 for the full control effect; nearly all actives have a fitted effect of over 55% in size
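Cell growth measured by CellTiter-Glo luminescence after a minimum 48 h, 37 C compound exposure with 20 nM CPT in Tdp1-knockout DT40 cells stably expressing hTDP1, seeded 400/well; qHTS titration format.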
BCR signal inh – chronic active BCR signaling inhibition. ABC-DLBCL IkBa-CBG/CBR reporter, luminescence ratio, 4 h. Potency, µM (highest dose often 46.1 µM), without a hit: at the highest dose activity change, negative = inhibition, actives largely listed as inhibitors. actives 0.05% (n = 340,000); active = well fitted inhibition curve with a large enough effect in the signal ratio, with a control signal flat, not every such curve was filed as active; inconclusive = small, poorly fitted or top-dose-only effect, or effect the other way, or a change in a side signal; the % refers to the signal ratio;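 also: potency is read from the fitted curve at half-maximal effect; plate controls were basal doxycycline-induced cells for no effect and cells given 10 µM MG132 for full effect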
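Doxycycline induced both beetle luciferases in TMD8 lymphoma cells; IKK-driven degradation limits the IkappaBalpha-fused green signal, while red luminescence normalises for cell number and nonspecific effects. Compounds tested up to 46 uM, 4 hrs.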
IL-1B inflam inh – inhibitors of inflammasome signaling (IL-1 beta secretion); THP-1 LPS/ATP IL-1B secretion, AlphaLISA, 16 h; hits give low values; activity change, % at 57.5 µM; actives 4.7% (n = 360,000); in the data active = activity change below about -50%; inconclusive = mostly about -30% to -49%; also: % is scaled to controls: 0 for no effect and ±100 for the full control effect
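THP-1 cells pretreated 1 hr with compounds (up to 57.5 uM final), then stimulated with LPS (250 ng/mL final) plus ATP (1.25 mM final); secreted IL-1B measured by AlphaLISA after 16 hr, decreased signal indicating inhibition.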
MCF10A rerep – inducers of DNA re-replication in MCF 10A breast cells; MCF 10A DNA re-replication, Hoechst nuclear intensity, 48 h; Potency, µM (series often up to 46.1 µM), without a hit: at the highest dose activity, positive = re-replication, usual class: activators; actives 2.9% (n = 350,000); AID 624296; also: potency is read from the fitted curve at half-maximal effect; % of control where 0% means no effect; nearly all actives have a fitted effect of over 50% in size
Starred values were filed as active, the others as inactive; ? = inconclusive; . = not tested or not shown; [ ] = dose if it differs, or a comment. This is a sample that favours compounds with a hit; in the whole collection about 19% have one here. Unless noted, calls follow the shape of the dose curve; as a rule, active = well fitted curve in the direction sought with a large enough effect; inconclusive = small, poorly fitted or top-dose-only effect, or another doubt; inactive = no such curve, though single readings can be large; an effect the other way counts as inactive or inconclusive.

SMILES	SW480 rerep	TDP1 cell noCPT	TDP1 cell CPT	BCR signal inh	IL-1B inflam inh	MCF10A rerep
COc1ccc(C(=O)Oc2cc3c4c(c2)C(C)=CC(C)(C)N4C(=O)C3=O)cc1OC	-1%	3.3µM*	4.6µM*	0%	10	-2%
N#Cc1cc2c([nH]c1=S)CCCC2	?	-4%	2%	?	29	-42%
CCOc1ccc2oc(=O)cc(CN3CCN(C(=O)c4ccco4)CC3)c2c1	-6%	0%	-2%	-1%	-13	3%
Cc1ccc(S(=O)(=O)NCCC(=O)Nc2ccc(Cl)c(Cl)c2)cc1C	0%	?	-20%	-6%	-11	16%
CCOc1cc(-c2c(C#N)c(N)nc3c2CCCC3)ccc1O	-5%	21µM*	?	4%	-4	1%
Cc1occc1C(=O)NNC(=O)CN1C(=O)NC2(CCCCC2)C1=O	-2%	-16%	-3%	?	5	2%
CC(=O)Nc1ccc(S(=O)(=O)NC2(C(F)(F)F)NC(=O)N(CCc3ccc(F)cc3)C2=O)cc1 (configuration not stated)	.	-10%	-11%	.	.	.
Cc1cccc(OCCn2c(NC(=O)c3ccco3)nc3ccccc32)c1	?	?	26µM*	2%	13	15%
CN(CC(=O)Nc1ccc(OC(F)(F)F)cc1)C(=O)Cc1c(Cl)cccc1Cl	-15%	?	-14%	13%	-55*	11%
COc1ccc2c(c1)c(C(=O)N/N=C/c1ccc(O)c(O)c1)c(C)n2C	-3%	26µM*	?	?	34	0%
COc1ccc(/C=C/C(=O)OCC(=O)N2CCCCCC2)c(OC)c1	-5%	?	?	0%	-18	5%
COc1ccc([C@@H]2[C@@H](C)N(c3ccccc3)c3ccccc3C(=O)N2Cc2ccccc2)cc1	.	16µM*	?	.	-9	.
CCO[C@H]1[C@H](NC(=O)c2cccnc2)c2ccccc2C12CCN(C(=O)c1cc(C)n(C)n1)CC2	.	-10%	-8%[9.04 µM]	.	.	.
COc1ccc2c(c1)c1c(c(=O)n(-c3ccc(OC)c(OC)c3)c(=O)n1Cc1ccccc1F)n2C	.	-17%	-15%	.	.	.
Cc1ccc(-n2nc3c(=O)n(CC(=O)NC(C)C)nc(C)c3c2C)cc1	.	-18%	-18%	.	.	.
COCCN(C(=O)CCC(=O)Nc1cc(C)on1)C(C(=O)NC1CCCC1)c1ccc(C)cc1 (configuration not stated)	1%	0.33µM*	?	7%	-19	-3%
CCn1nc(C)cc1C(=O)NCCN1Cc2ccccc2OC(c2ccccc2F)C1 (configuration not stated)	.	16µM*	?	.	.	.
COc1ccc(-c2nc(-c3cccs3)c(-c3cccs3)[nH]2)cc1OC	-2%	16µM*	?	?	?	17%
CC1=C(C#N)C(/C=N/OCc2ccc(F)cc2Cl)CC(=O)N1 (configuration not stated)	2%	?	?	?	27	-57%
Cc1ccc(-c2nc(N/N=C/c3cccc([N+](=O)[O-])c3)c3ccccc3n2)cc1	8%	15µM*	13µM*	9%	13	?
CC(C)Oc1cccc(C(=O)Nc2ccc(CN3CCOCC3)cc2)c1	2%	?	-20%	1%	6	-10%
CCCn1cc(CN2CCC(n3nccc3NC(=O)c3ccc4c(c3)OCO4)CC2)c(C)n1	3%	9%	0%	0%	21	0%
CCCN1CCN(CCCNC(=O)C(CC)n2nc(C)c3sc4ccccc4c3c2=O)CC1 (configuration not stated)	1%	2%	-26%	0%	0	9%
O=C(O)CCCNC(=O)CCCn1nnc2ccccc2c1=O	-3%	12%	-1%	-1%	9	-6%
CC1CCN(CC(=O)Nc2ccc(S(=O)(=O)N3CCCCC3)cc2)CC1	12%	-25%	?	1%	0	2.3µM*
SMILES	SW480 rerep	TDP1 cell noCPT	TDP1 cell CPT	BCR signal inh	IL-1B inflam inh	MCF10A rerep
CCc1ccc(/C=N/NC(=O)c2cc(-c3cccc([N+](=O)[O-])c3)n[nH]2)cc1	23µM*	2.9µM*	3.7µM*	?	16	5.2µM*
O=C(COCCOCC(=O)N(c1ccccn1)C1CCCCC1)N(c1ccccn1)C1CCCCC1	19%	-1%	13%	-5%	2	-1%
COc1ccc(CC(=O)N/N=C/c2cccn2-c2ccc([N+](=O)[O-])cc2)cc1OC	-3%	15µM*	16µM*	0%	-13	1%
Cc1cccc(C)c1NC(=O)C1CCCN1C(=O)NCc1ccccc1 (configuration not stated)	-4%	0%	7%	0%	15	0%
COc1ccccc1Nc1nnc(SCC(=O)NC(=O)Nc2ccc3c(c2)OCCO3)s1	17%	?	?	?	13	21µM*
CCOC(=O)c1c(C)c(C(=O)Nc2ccc(N(C)C)cc2)c(C)n1CC	10µM*	4.6µM*	7.3µM*	1%	-3	6.5µM*
COc1ccc(C(=O)N/C(=C/c2cccs2)C(=O)N2CCN(C)CC2)cc1	.	-21%	3%	.	-13	.
CN(C)C(=O)c1ccc(-c2cc(NCc3cccnc3)ncn2)cc1	.	4%	12%	.	.	.
O=C(Cc1ccc(NC(=O)C2CCN(C(=O)CCc3ccccc3)CC2)cc1)Nc1ccc(C(=O)N2CCOCC2)cc1	-11%	16µM*	?	.	22	-2%
COc1ccc(C(=O)Oc2ccc(C(c3c(C)[nH][nH]c3=O)c3c(C)[nH][nH]c3=O)cc2)cc1	.	-15%	-10%	.	.	.
O=C(NCCC1CC1(Cl)Cl)Nc1ccccc1 (configuration not stated)	12%	-23%	12%	4%	-18	-1%
COc1ccc2c(c1)OC(C)(C)C(c1ccccc1)C2c1ccc(OCCN2CCCC2)cc1 (configuration not stated)	?	27µM*	21µM*	.	.	?
COc1ccc(CCNC(=O)CN2CCN(c3ccccc3Cl)CC2)cc1	2%	?	-22%	?	-6	1%
COc1ccc(NC(=O)C(=O)NCCC2CCCCN2S(=O)(=O)c2ccccc2)cc1 (configuration not stated)	15µM*	2.9µM*	4.1µM*	-3%	-1	?
O=C(c1ccc(S(=O)(=O)N2CCCCCC2)cc1)N1CCN(c2ccccc2)CC1	-8%	?	-18%	7%	-16	-2%
COc1ccc2[nH]cc(CCNc3cc(-c4ccc(C(=O)N(C)C)cc4)ncn3)c2c1	.	-17%	?	.	.	.

Screening results (PubChem BioAssay)
